Test results taken from a collection of fitness landscapes (doi:10.1016/j.celrep.2020.107928).
Whole data set: some 81,000 sequences, median “one-hybrid fitness for binding parS DNA” near -0.17, cut for the highest 2% near 0.51. Shown is part of a subset that was picked to be rich in the highest values.

B1: Caulobacter ParB omega fusion; a variant is named by its letters at X, in order, B8GW30 (parent)
chain: MESVVVGEPGMSEGRRGLGRGLSALLGEVDAAPAQAPGEQLGGSREAPIEILQRNPDQPRRTFREEDLEDLSNSIREKGVLQPILVRPSPDTAGEYQIVAGERAWRAAQRAGLKTVPIMVRELDDLAVLEIGIIENVQRADLNVLEEALSYKVLMEKFERTQENIAQTIGKSXSHVANXMRLLXLPDEVQSYLVSGELTAXHARAIAAAADPVALAKQIIEGGLSVRETEALARKAPNLSAGKSKGGRPPRVKDTDTQALESDLSSVLGLDVSIDHRGSTGTLTITYATLEQLDDLCNRLTRGI

Variants of: B1
Assay: one-hybrid fitness for binding parS DNA (scaled: cognate 1, non-cognate 0); higher = stronger binding
Conditions: with parS DNA site
Summary of the method: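 Fitness here means the log change in variant-to-wild-type read ratio between plasmids sequenced before and after selection. That scale was set so cognate equals 1 and non-cognate equals 0. The selection was a bacterial one-hybrid screen of Caulobacter ParB libraries, four specificity codons randomised, in E. coli USO carrying a HIS3 reporter with the site 19 bp from the promoter, grown 48 hours at 37°C on M9-minus-histidine with 0.1 mM IPTG and 5 mM 3-AT.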

one-hybrid fitness for binding parS DNA, 0.959:
RCWC

one-hybrid fitness for binding parS DNA, 0.759:
RHWC

one-hybrid fitness for binding parS DNA, 0.234:
RVQF

one-hybrid fitness for binding parS DNA, 0.887:
RKWC

one-hybrid fitness for binding parS DNA, 0.245:
RVLD

one-hybrid fitness for binding parS DNA, 0.883:
RSST

one-hybrid fitness for binding parS DNA, 0.254:
RKWM

one-hybrid fitness for binding parS DNA, 0.344:
RMWM

one-hybrid fitness for binding parS DNA, 1.01:
RVGG

one-hybrid fitness for binding parS DNA, 0.999:
RVQG

one-hybrid fitness for binding parS DNA, 0.923:
RCST

one-hybrid fitness for binding parS DNA, 0.653:
RRSS

one-hybrid fitness for binding parS DNA, 0.992:
RVLG

one-hybrid fitness for binding parS DNA, 0.323:
RRWN

one-hybrid fitness for binding parS DNA, 0.739:
RRWC

one-hybrid fitness for binding parS DNA, 0.412:
RSWN

one-hybrid fitness for binding parS DNA, 0.695:
RRSN

one-hybrid fitness for binding parS DNA, 0.838:
RLFT

one-hybrid fitness for binding parS DNA, 0.423:
RVLN

one-hybrid fitness for binding parS DNA, 0.255:
RLWF

one-hybrid fitness for binding parS DNA, ≤ 0.2:
WLTK
SYTT
YPIF
ESYW
ARYC
RVGK
RVGR
RVQR
EAAT
GLPN
PHRK
FRSF
RIWR
RIWQ
RHWH
RHWD
RKWR
RRWH
SIKI
YAQR
PSHG
PMWK
IENR
ANYG
HGQS
KWCC
NAYS
ENRN
TWCR
THVD
REWC
RMWL
RPWC
RSWH
LRIP
LILQ
ENVC
PHDG
NQKT
QLHL
SRVM
CYAS
LQFE
YSKG
TVTW
LNPP
GYPI
RLFR
RLAK
RLAQ
RLFQ
SNGD
SLHC
QQSF
CLAL
LSRM
SMQP
RRSH
RRSP
RRSD
RRSR
EKER
TCNL
QSVW
TGSG
MLIG
TASY
GFDT
RPST
RDST
REST

one-hybrid fitness for binding parS DNA, 0.847:
RSWC

one-hybrid fitness for binding parS DNA, 0.327:
RSSM

one-hybrid fitness for binding parS DNA, 0.342:
RLWM

one-hybrid fitness for binding parS DNA, 0.984:
RMWC

one-hybrid fitness for binding parS DNA, 0.24:
IFWT

one-hybrid fitness for binding parS DNA, 0.952:
RLWC

one-hybrid fitness for binding parS DNA, 0.936:
RIWC

one-hybrid fitness for binding parS DNA, 0.938:
RLAT
